Results as given in PubChem BioAssay (EPA / NIEHS).
Records with an inconclusive call do not appear. Active and inactive are the calls of the source. The calls were made as follows, unless noted: active = hit-call score of the fitted dose curve at least 0.9, where 1 is the maximum; inactive = score below 0.9.

Experiments:
[1] = target: Myc proto-oncogene protein (Homo sapiens) (UniProt P01106); assay: ATG_Myc_CIS: Attagene CIS-FACTORIAL HepG2 Assay for human Myelocytomatosis (Myc) Proto-Oncogene Transcription Factor (AID 2282990); conditions: HepG2, Attagene cis-reporter transcription factor activity; actives raise or lower the signal
How it was run: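 Transiently transfected HepG2 cells bearing cis-promoter reporter units for endogenous transcription factors; 24 h exposure. Reporter mRNA measured by RT-PCR, 6-FAM primer extension, HpaI cut and capillary electrophoresis; bidirectional fit relative to DMSO.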

[2] = ATG_NF_kB_CIS: Attagene CIS-FACTORIAL HepG2 Assay for human Nuclear Factor Kappa B (NF-kB) (AID 2282991); conditions: HepG2 Attagene cis-factorial NF-kB reporter mRNA; actives raise or lower the signal
How it was run: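 HepG2 cells transiently transfected with multiplexed cis-element reporter units measuring endogenous transcription factor activity; reporter mRNA read 24 h after dosing by RT-PCR, fluorescent labelling, HpaI digestion and capillary electrophoresis. Bidirectional fit against DMSO baseline.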

[3] = ATG_NRF2_ARE_CIS: Attagene CIS-FACTORIAL HepG2 Assay for human Nuclear Factor Erythroid 2 Related Factor 2 (NFR2) response to Antioxidant Response Elements (ARE) (AID 2282992); conditions: HepG2 Attagene ARE/NRF2 reporter, transcription factor activity; actives raise or lower the signal;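 as to AC50: reporter mRNA level measured by RT-PCR and capillary electrophoresis fluorescence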
How it was run: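 HepG2 cells transiently transfected with multiplexed cis-regulated reporter transcription units measure endogenous transcription factor activity. Reporter mRNA at 24 h is quantified by RT-PCR, fluorescent labelling and capillary electrophoresis, with bidirectional fitting relative to DMSO.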

[4] = ATG_Oct_MLP_CIS: Attagene CIS-FACTORIAL HepG2 Assay for human Octamer-Binding Transcription Factor (Oct) (AID 2282993); conditions: HepG2 Attagene cis-factorial Oct reporter, mRNA; actives raise or lower the signal
How it was run: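 HepG2 cells transiently transfected with cis-element-driven reporter transcription units (endogenous TF activity); 24 h compound exposure. Reporter mRNA quantified by RT-PCR, 6-FAM labelling, HpaI digestion and capillary electrophoresis; bidirectional fit versus DMSO baseline.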

[5] = target: Cellular tumor antigen p53 (Homo sapiens) (UniProt P04637); assay: ATG_p53_CIS: Attagene CIS-FACTORIAL HepG2 Assay for human p53 Transcription Factor (AID 2282994); conditions: HepG2 p53 cis-element reporter, Attagene mRNA; actives raise or lower the signal
How it was run: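 HepG2 cells transiently transfected with multiplexed cis-regulated reporter transcription units read endogenous TF activity. After 24 h compound exposure, reporter mRNA was quantified by RT-PCR, fluorescent labelling, HpaI digestion and capillary electrophoresis; bidirectional fits versus DMSO baseline.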

[6] = target: human Peroxisome Proliferator-activated Receptor delta (PPARd), PPARD (gene 5467) (UniProt Q03181); assay: ATG_PPARd_TRANS: Attagene TRANS-FACTORIAL HepG2 Assay for human Peroxisome Proliferator-activated Receptor delta (PPARd) (AID 2283002; active = hit-call score of the fitted dose curve at least 0.9, where 1 is the maximum)
How it was run: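 HepG2 cells transiently transfected with GAL4-UAS multiplexed reporter units driven by exogenous chimeric NR-GAL4 proteins; 24 h compound exposure. Reporter mRNA measured by RT-PCR, 6-FAM primer extension, HpaI digestion and capillary electrophoresis; gain of signal fitted relative to DMSO.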

[7] = target: Retinoic acid receptor alpha (Homo sapiens) (UniProt P10276); assay: ATG_RARa_TRANS: Attagene TRANS-FACTORIAL HepG2 Assay for human Retinoic Acid Receptor alpha (RARa) (AID 2283005; active = hit-call score of the fitted dose curve at least 0.9, where 1 is the maximum)
How it was run: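 HepG2 transiently transfected with multiplex GAL4-UAS reporter units including a human RARa–GAL4 chimera; 24 h compound exposure. Reporter mRNA quantified by RT-PCR, 6-FAM labeling and capillary electrophoresis; gain of signal versus DMSO.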

[8] = target: Peroxisome proliferator-activated receptor gamma (Homo sapiens) (UniProt P37231); assay: ATG_PPARg_TRANS: Attagene TRANS-FACTORIAL HepG2 Assay for human Peroxisome Proliferator-activated Receptor-gamma (PPARg) (AID 2283007; active = hit-call score of the fitted dose curve at least 0.9, where 1 is the maximum)
How it was run: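 HepG2 cells transiently transfected with multiplexed GAL4-UAS reporter units and exogenous chimeric NR-Gal4 proteins; reporter mRNA quantified after 24 h compound exposure by RT-PCR, fluorescent labelling, HpaI digestion and capillary electrophoresis; gain-of-signal fitted versus DMSO baseline.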

[9] = target: Nuclear receptor subfamily 1 group I member 2 (Homo sapiens) (UniProt O75469); assay: ATG_PXR_TRANS: Attagene TRANS-FACTORIAL HepG2 Assay for human Pregnane X Receptor (PXR) (AID 2283008; active = hit-call score of the fitted dose curve at least 0.9, where 1 is the maximum)
How it was run: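 HepG2 cells transiently transfected with multiple reporter units, here a PXR-GAL4 chimera driving a GAL4-UAS reporter; 24 h compound exposure. Reporter mRNA measured by RT-PCR, FAM labelling and capillary electrophoresis; gain of signal fitted against DMSO baseline.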

[10] = target: human Peroxisome Proliferator-activated Receptor alpha (PPARa), PPARA (gene 5465) (UniProt Q07869); assay: ATG_PPARa_TRANS: Attagene TRANS-FACTORIAL HepG2 Assay for human Peroxisome Proliferator-activated Receptor alpha (PPARa) (AID 2283001; active = hit-call score of the fitted dose curve at least 0.9, where 1 is the maximum;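 as to AC50: potency for gain of reporter signal over DMSO so agonist or activator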)
How it was run: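 HepG2 cells transiently transfected with multiplexed GAL4-UAS reporters driven by exogenous chimeric NR-Gal4 proteins; reporter mRNA measured after 24 h dosing. Read-out by RT-PCR, 6-FAM labelling, HpaI digestion and capillary electrophoresis; gain of signal versus DMSO.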

[11] = target: human RAR-related Orphan Receptor beta (RORb), RORB (gene 6096) (UniProt Q92753); assay: ATG_RORb_TRANS: Attagene TRANS-FACTORIAL HepG2 Assay for human RAR-related Orphan Receptor beta (RORb) (AID 2283010; active = hit-call score of the fitted dose curve at least 0.9, where 1 is the maximum)
How it was run: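 HepG2 cells transiently transfected with GAL4-UAS reporter units expressing chimeric NR-Gal4 protein; reporter mRNA measured 24 h after dosing by RT-PCR, 6-FAM labelling and capillary electrophoresis. Gain-of-signal fitted relative to DMSO baseline.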

[12] = target: human RAR-related Orphan Receptor gamma (RORg), RORC (gene 6097) (UniProt P51449); assay: ATG_RORg_TRANS: Attagene TRANS-FACTORIAL HepG2 Assay for human RAR-related Orphan Receptor gamma (RORg) (AID 2283011; active = hit-call score of the fitted dose curve at least 0.9, where 1 is the maximum;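 as to AC50: potency for induction of reporter transcripts above DMSO so activators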)
How it was run: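 HepG2 cells transiently transfected with GAL4-UAS reporter units and chimeric RORg-Gal4 construct; after 24 h chemical exposure, reporter mRNA measured by RT-PCR with fluorescent capillary electrophoresis, gain of signal fitted against DMSO.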

[13] = target: human Retinoic Acid Receptor beta (RARb), RARB (gene 5915) (UniProt P10826); assay: ATG_RARb_TRANS: Attagene TRANS-FACTORIAL HepG2 Assay for human Retinoic Acid Receptor beta (AID 2283004; active = hit-call score of the fitted dose curve at least 0.9, where 1 is the maximum)
How it was run: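 HepG2 cells were transiently transfected with GAL4-UAS reporter units that report activity of exogenous chimeric NR-Gal4 proteins, then exposed to compound for 24 h. Reporter mRNA was quantified by RT-PCR with capillary electrophoresis fluorescence, as gain of signal over DMSO.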

[14] = target: human Retinoic Acid Receptor gamma (RARg), RARG (gene 5916) (UniProt P13631); assay: ATG_RARg_TRANS: Attagene TRANS-FACTORIAL HepG2 Assay for human Retinoic Acid Receptor gamma (RARg) (AID 2283009; active = hit-call score of the fitted dose curve at least 0.9, where 1 is the maximum)
How it was run: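 HepG2 transiently transfected with GAL4-UAS reporter units and chimeric NR-Gal4 constructs; 24 h compound exposure. Reporter mRNA quantified by RT-PCR, FAM labeling, HpaI digestion and capillary electrophoresis; gain-of-signal versus DMSO.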

Measured: AC50

Chain of Cellular tumor antigen p53 (Homo sapiens) (P04637 whole entry, looked up): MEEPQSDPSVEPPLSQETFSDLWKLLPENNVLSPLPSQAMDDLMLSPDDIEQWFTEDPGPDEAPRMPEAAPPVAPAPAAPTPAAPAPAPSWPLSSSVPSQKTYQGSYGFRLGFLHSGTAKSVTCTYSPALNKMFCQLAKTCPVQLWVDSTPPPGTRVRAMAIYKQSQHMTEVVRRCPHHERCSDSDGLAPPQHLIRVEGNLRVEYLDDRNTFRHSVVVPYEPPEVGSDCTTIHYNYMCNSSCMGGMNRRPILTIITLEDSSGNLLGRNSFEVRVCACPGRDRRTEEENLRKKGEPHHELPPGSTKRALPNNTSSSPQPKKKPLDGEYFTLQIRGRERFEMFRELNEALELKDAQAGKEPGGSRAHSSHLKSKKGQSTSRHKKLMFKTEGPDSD
Chain of human Peroxisome Proliferator-activated Receptor alpha (PPARa), PPARA (gene 5465) (Q07869 whole entry, looked up, the tested form may be a part): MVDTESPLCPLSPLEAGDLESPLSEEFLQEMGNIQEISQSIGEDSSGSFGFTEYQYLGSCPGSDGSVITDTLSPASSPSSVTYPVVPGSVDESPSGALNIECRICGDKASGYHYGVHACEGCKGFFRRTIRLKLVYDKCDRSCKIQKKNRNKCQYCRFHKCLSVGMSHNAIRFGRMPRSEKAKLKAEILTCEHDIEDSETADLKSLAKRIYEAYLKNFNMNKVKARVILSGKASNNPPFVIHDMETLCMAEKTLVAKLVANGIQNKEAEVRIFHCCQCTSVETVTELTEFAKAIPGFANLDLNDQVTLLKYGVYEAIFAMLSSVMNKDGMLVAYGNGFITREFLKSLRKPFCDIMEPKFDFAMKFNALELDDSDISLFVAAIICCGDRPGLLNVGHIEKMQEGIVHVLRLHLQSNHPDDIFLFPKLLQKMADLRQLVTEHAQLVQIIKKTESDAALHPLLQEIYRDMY
Chain of Retinoic acid receptor alpha (Homo sapiens) (P10276 whole entry, looked up, the tested form may be a part): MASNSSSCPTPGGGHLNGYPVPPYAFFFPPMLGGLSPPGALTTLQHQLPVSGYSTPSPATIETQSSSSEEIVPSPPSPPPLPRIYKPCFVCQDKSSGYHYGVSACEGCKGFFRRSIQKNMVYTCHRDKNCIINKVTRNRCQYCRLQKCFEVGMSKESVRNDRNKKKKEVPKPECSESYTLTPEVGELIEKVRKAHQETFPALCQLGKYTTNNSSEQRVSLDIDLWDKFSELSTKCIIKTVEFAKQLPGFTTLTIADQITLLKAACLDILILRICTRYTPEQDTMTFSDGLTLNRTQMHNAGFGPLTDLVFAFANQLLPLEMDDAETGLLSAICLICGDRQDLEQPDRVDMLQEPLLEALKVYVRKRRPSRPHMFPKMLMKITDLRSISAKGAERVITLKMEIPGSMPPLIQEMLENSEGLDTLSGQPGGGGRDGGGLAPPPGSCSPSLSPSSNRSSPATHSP
Chain of Myc proto-oncogene protein (Homo sapiens) (P01106 whole entry, looked up): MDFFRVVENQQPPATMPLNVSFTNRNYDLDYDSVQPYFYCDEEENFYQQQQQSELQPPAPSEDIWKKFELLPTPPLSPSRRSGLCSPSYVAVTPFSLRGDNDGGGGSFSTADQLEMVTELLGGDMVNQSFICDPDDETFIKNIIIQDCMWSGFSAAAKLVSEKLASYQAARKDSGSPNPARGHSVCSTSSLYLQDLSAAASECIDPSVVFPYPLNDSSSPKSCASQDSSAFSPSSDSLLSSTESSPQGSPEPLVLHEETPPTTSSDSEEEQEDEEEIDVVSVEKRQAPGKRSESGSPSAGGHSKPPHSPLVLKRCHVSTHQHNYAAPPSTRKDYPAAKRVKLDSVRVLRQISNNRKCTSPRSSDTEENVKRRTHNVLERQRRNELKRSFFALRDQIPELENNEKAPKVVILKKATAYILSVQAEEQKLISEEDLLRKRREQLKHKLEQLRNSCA
Chain of human Retinoic Acid Receptor beta (RARb), RARB (gene 5915) (P10826 whole entry, looked up, the tested form may be a part): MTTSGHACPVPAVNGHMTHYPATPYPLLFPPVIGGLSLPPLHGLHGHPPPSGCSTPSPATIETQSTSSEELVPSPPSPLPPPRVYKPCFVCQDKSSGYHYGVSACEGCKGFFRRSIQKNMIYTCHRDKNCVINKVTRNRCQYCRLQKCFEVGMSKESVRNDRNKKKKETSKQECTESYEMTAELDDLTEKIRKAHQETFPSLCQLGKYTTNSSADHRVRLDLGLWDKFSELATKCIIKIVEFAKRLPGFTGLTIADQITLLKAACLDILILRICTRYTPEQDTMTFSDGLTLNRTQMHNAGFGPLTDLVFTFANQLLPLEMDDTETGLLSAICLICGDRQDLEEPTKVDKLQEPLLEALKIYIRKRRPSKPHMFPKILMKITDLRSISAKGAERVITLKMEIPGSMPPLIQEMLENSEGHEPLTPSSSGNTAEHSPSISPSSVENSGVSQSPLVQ
Chain of human Peroxisome Proliferator-activated Receptor delta (PPARd), PPARD (gene 5467) (Q03181 whole entry, looked up, the tested form may be a part): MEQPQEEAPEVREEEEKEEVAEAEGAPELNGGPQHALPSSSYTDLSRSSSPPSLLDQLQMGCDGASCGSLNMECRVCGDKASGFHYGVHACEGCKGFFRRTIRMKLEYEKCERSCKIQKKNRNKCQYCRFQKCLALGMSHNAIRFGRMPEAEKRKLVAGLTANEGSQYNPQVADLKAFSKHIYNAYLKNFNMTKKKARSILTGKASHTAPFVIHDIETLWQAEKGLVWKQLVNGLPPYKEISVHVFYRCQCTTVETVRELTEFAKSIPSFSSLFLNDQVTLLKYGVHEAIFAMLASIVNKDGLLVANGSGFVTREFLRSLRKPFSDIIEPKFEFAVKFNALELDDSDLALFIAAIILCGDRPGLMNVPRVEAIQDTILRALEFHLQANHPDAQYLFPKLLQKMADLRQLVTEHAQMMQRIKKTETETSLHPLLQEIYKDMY
Chain of Peroxisome proliferator-activated receptor gamma (Homo sapiens) (P37231 whole entry, looked up, the tested form may be a part): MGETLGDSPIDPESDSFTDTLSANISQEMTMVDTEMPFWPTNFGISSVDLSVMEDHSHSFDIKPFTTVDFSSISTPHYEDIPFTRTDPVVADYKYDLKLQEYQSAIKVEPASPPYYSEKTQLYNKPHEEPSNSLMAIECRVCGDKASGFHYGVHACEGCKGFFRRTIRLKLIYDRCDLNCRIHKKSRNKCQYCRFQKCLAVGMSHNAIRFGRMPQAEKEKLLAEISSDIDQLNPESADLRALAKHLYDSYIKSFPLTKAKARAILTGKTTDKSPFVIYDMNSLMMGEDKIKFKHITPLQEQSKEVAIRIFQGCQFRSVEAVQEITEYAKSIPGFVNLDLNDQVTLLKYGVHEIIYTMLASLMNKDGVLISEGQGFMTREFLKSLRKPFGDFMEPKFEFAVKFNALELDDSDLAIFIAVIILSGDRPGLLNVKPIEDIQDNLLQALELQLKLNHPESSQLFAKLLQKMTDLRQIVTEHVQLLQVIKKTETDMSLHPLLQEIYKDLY
Chain of human Retinoic Acid Receptor gamma (RARg), RARG (gene 5916) (P13631 whole entry, looked up, the tested form may be a part): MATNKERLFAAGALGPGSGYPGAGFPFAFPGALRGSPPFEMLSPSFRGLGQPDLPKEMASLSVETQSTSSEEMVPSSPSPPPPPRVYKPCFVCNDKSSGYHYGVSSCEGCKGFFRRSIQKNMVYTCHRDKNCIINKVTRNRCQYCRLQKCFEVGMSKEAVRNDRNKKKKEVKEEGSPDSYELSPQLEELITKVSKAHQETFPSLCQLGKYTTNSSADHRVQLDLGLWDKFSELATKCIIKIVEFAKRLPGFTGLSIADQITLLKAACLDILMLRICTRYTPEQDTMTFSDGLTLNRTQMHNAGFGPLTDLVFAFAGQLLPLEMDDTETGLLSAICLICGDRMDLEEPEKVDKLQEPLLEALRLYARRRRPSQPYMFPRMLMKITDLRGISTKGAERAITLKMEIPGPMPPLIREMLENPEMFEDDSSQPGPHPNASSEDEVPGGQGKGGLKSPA
Chain of Nuclear receptor subfamily 1 group I member 2 (Homo sapiens) (O75469 whole entry, looked up, the tested form may be a part): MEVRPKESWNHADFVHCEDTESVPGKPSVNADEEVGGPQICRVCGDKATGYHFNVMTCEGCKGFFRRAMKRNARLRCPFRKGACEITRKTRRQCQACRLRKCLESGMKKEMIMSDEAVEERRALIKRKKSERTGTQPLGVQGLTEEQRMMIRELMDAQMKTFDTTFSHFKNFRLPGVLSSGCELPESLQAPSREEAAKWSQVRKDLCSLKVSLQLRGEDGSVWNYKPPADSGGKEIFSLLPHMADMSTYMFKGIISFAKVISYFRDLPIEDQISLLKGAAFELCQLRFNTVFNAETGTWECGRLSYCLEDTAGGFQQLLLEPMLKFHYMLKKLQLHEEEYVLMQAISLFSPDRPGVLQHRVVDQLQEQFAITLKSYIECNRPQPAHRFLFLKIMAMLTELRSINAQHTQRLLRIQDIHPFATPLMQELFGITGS
Chain of human RAR-related Orphan Receptor beta (RORb), RORB (gene 6096) (Q92753 whole entry, looked up, the tested form may be a part): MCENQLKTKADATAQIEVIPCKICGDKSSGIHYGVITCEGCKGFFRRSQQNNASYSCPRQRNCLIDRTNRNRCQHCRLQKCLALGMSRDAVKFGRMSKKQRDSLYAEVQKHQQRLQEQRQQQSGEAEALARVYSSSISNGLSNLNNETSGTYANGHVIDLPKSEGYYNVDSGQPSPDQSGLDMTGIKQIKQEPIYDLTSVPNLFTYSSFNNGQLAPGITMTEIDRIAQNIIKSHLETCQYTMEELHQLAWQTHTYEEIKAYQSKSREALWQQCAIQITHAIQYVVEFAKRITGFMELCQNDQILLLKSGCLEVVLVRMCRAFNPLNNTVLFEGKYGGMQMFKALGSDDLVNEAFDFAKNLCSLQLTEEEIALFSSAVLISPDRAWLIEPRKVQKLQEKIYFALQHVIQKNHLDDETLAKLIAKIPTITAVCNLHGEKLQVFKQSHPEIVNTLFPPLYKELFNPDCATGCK

COCCc1ccc(OCC(O)CNC(C)C)cc1 (stereo not drawn)
not listed: [10] | [11] | [12] | [13] | [14]
inactive: all other assays above

ON=C1CCCCC1
inactive: [1] | [2] | [3] | [4] | [5] | [10] | [11] | [12]

CCCCCCCC(=O)OCCCCCC
not listed: [10] | [11]
inactive: all other assays above

CC(C)(C)C1=CC(=O)C(C(C)(C)C)=CC1=O
active: [1] 77.3 µM | [2] 50 µM | [3] 13.7 µM | [5] 30.5 µM | [8] 50 µM | [9] 5.78 µM | [12] 72 µM
inactive: [4] | [6]

O=C(O)c1cccnc1C(=O)O
not listed: [6] | [8] | [9] | [10] | [11]
inactive: all other assays above

C[C@H](CCC(=O)NCC(=O)O)[C@H]1CC[C@H]2[C@@H]3[C@H](O)C[C@@H]4C[C@H](O)CC[C@]4(C)[C@H]3C[C@H](O)[C@]12C
not listed: [6] | [9] | [10] | [12] | [14]
inactive: all other assays above

CCCC(C)=O
not listed: [8] | [9] | [10] | [12] | [13]
inactive: all other assays above

CCCCCc1ccco1
inactive: [1] | [4] | [5] | [6]
active: [2] 54.2 µM | [3] 31.9 µM | [8] 4.11 µM | [9] 2.75 µM

Nc1ccccc1[N+](=O)[O-]
inactive: [1] | [2] | [3] | [4] | [5] | [6] | [8] | [9]

CC1C2CC(CC2C2CCCC(O)C2)C1(C)C (stereo not drawn)
active: [9] 14.3 µM
not listed: [7] | [10] | [11] | [13]
inactive: all other assays above

Brc1ccc(Br)c(Br)c1
not listed: [6] | [10] | [13]
inactive: all other assays above

CCC(=O)O[C@@H]1C[C@H]2CC[C@]1(C)C2(C)C
not listed: [6] | [8] | [10] | [12]
inactive: all other assays above

CC1CC(O)CC(C)(C)C1 (stereo not drawn)
not listed: [6] | [8] | [10] | [12]
inactive: all other assays above

CCCCC1CCC(O)CC1 (stereo not drawn)
not listed: [10] | [11] | [12]
inactive: all other assays above

CCCCC(CC)C(=O)OC(C)C (stereo not drawn)
not listed: [6] | [7] | [10] | [12] | [14]
inactive: all other assays above

CC(C)(CO)[C@@H](O)C(=O)NCCC(=O)O
inactive: [1] | [2] | [3] | [4] | [5] | [6] | [9] | [14]

C#CC(C)N(C)C(=O)Nc1ccc(Cl)cc1 (stereo not drawn)
active: [3] 48.4 µM
not listed: [6] | [7] | [10] | [12] | [13]
inactive: all other assays above

ClC(c1ccccc1)(c1ccccc1)c1ccccc1
active: [9] 2.2 µM
not listed: [7] | [8] | [10] | [11] | [12]
inactive: all other assays above

[Cl][Au]([Cl])[Cl]
active: [3] 0.156 µM
inactive: [1] | [2] | [4] | [5] | [6] | [12]

COc1cc(C(C)C)ccc1C
not listed: [8] | [9] | [10] | [11]
inactive: all other assays above

C=COCCOCCOC=C
inactive: [1] | [2] | [3] | [4] | [5] | [6] | [8]

CCOc1ccc(NC(=O)CC(C)O)cc1 (stereo not drawn)
not listed: [6] | [10] | [11] | [14]
inactive: all other assays above

CCCOC(=O)c1c(Cl)c(Cl)c(Cl)c(Cl)c1C(=O)OCCC
inactive: [2] | [5] | [6]
active: [1] 100 µM | [3] 55.3 µM | [4] 148 µM | [8] 5.66 µM | [9] 4.24 µM

COC(=O)c1ccc(C)cc1C1=NC(C)(C(C)C)C(=O)N1 (stereo not drawn) (tested in a mixture with another compound)
inactive: [1] | [2] | [3] | [4] | [5] | [7] | [9]

CCC1(C)NC(=O)NC1=O (stereo not drawn)
inactive: [1] | [2] | [3] | [4] | [5] | [13] | [14] | [11]

C=C1CC[C@H](O)C/C1=C/C=C1\CCC[C@]2(C)[C@@H]([C@H](C)/C=C/[C@H](C)C(C)C)CC[C@@H]12
active: [2] 44.5 µM | [3] 27 µM | [9] 3.81 µM
inactive: [1] | [4] | [5] | [8]

O=CCc1ccccc1
active: [8] 22.9 µM | [9] 13.1 µM
inactive: [1] | [2] | [3] | [4] | [5] | [14] | [12]

Cc1ccc(-c2ccccc2)cc1
inactive: [1] | [2] | [3] | [4] | [5] | [9]

Cc1ccc(N)c(S(=O)(=O)O)c1
inactive: [1] | [2] | [3] | [4] | [5] | [8] | [9] | [12]

CCCCCCCCCCCC(=O)OCC(O)CO (stereo not drawn)
active: [2] 100 µM | [3] 100 µM | [10] 100 µM | [8] 100 µM
inactive: [1] | [4] | [9] | [14]

CCCCCCC(C)(C)S
not listed: [5] | [6] | [11] | [12] | [13]
inactive: all other assays above

CC(C)CCOC(=O)c1ccccc1
inactive: [1] | [2] | [3] | [4] | [5] | [9]
